From PubChem BioAssay (NCATS)
Inconclusive results are not listed. Entries that show only a call come without a potency. A number with no mark means an inactive call. Active and inactive are the calls of the source. The call rests on the fitted dose curve; in most records, active means well fitted curve in the direction sought with a large enough effect; inconclusive means small, poorly fitted or top-dose-only effect, or another doubt; inactive means no such curve, though single readings can be large; an effect the other way counts as inactive or inconclusive.

Columns and labels:
HEK293 = assay: Cytotoxic Profiling of Annotated Libraries Using Quantitative High-Throughput Screening (AID 1296008); settings: Five cell lines viability, CellTiter-Glo ATP luminescence, 48-72 h; max response: active compounds read low; further: nearly all actives have a fitted effect of over 60% in size; further: potency means the concentration at half of the fitted maximal effect
How it was run: (§1)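 Cytotoxicity was measured as CellTiter-Glo ATP luminescence, read after 10 min at room temperature. Compound treatment of the cells lasted 48 or 72 hr at 37 degrees Celsius in a qHTS format.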

HaCat = assay: as above; settings: Five cell lines viability, CellTiter-Glo ATP luminescence, 48-72 h; max response: active compounds read low
How it was run: as §1

KB-3-1 = assay: as above; settings: Five cell lines viability, CellTiter-Glo ATP luminescence, 48-72 h; max response: active compounds read low
How it was run: as §1

NIH3T3 = assay: as above; settings: Five cell lines viability, CellTiter-Glo ATP luminescence, 48-72 h; max response: active compounds read low
How it was run: as §1

C33A = assay: Primary qHTS to identify gynecologic anti-cancer compounds using libraries of approved drugs and bioactive compounds (AID 1345084); settings: Gynecologic cancer cell panel viability, ATPlite luminescence, 48 h; series mostly up to 57.5 µM; further: nearly all actives have a fitted effect of over 55% in size
How it was run: (§2)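 48 h compound exposure at 37 C, 5% CO2; five-point qHTS. ATPlite luminescence readout of cell ATP.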

CAOV3 = assay: as above; settings: Gynecologic cancer cell panel viability, ATPlite luminescence, 48 h; series mostly up to 57.5 µM
How it was run: as §2

CASKI = assay: as above; settings: Gynecologic cancer cell panel viability, ATPlite luminescence, 48 h; series mostly up to 57.5 µM
How it was run: as §2

Es-2 = assay: as above; settings: Gynecologic cancer cell panel viability, ATPlite luminescence, 48 h; series mostly up to 57.5 µM
How it was run: as §2

HeLa = assay: as above; settings: Gynecologic cancer cell panel viability, ATPlite luminescence, 48 h; series mostly up to 57.5 µM
How it was run: as §2

Hek293T = assay: as above; settings: Gynecologic cancer cell panel viability, ATPlite luminescence, 48 h, control line for the selectivity index; series mostly up to 57.5 µM
How it was run: as §2

JEG-3 = assay: as above; settings: Gynecologic cancer cell panel viability, ATPlite luminescence, 48 h; series mostly up to 57.5 µM
How it was run: as §2

Structure (SMILES)	max response (HEK293)	max response (HaCat)	max response (KB-3-1)	max response (NIH3T3)	activity change, negative = cytotoxicity (C33A)	activity change, negative = cytotoxicity (CAOV3)	activity change, negative = cytotoxicity (CASKI)	activity change, negative = cytotoxicity (Es-2)	activity change, negative = cytotoxicity (HeLa)	activity change, negative = cytotoxicity (Hek293T)	activity change, negative = cytotoxicity (JEG-3)	Potency (C33A)	Potency (CAOV3)	Potency (CASKI)	Potency (Es-2)	Potency (HeLa)	Potency (Hek293T)	Potency (JEG-3)	Potency (HEK293)	outcome (KB-3-1)
CC(CCC1(O)OC2CC3C4CCC5CC(O[C@@H]6O[C@H](CO)[C@@H](O)[C@H](O)[C@H]6O[C@@H]6O[C@@H](C)[C@H](O)[C@@H](O)[C@H]6O)C(O)CC5(C)C4CCC3(C)C2C1C)CO[C@@H]1O[C@H](CO)[C@@H](O)[C@H](O)[C@H]1O (stereo partly drawn)	0.184%	-8.4%	-6.35%	-21%	3.88% [at 11.6 µM]	-13.8% [at 11.6 µM]	-0.222% [at 11.6 µM]	-3.1% [at 11.6 µM]	3.09% [at 11.6 µM]	17.8% [at 11.6 µM]	-0.873% [at 11.6 µM]	–	–	–	–	–	–	–	–	–
C[C@@H]([C@@H](O)c1ccc(O)cc1)N1CCC(O)(c2ccccc2)CC1	-2%	-0.788%	-1.25%	1.49%	–	–	–	–	–	–	–	inactive	inactive	inactive	inactive	inactive	inactive	inactive	–	–
CC1(C)CC2=C3C=CC4C5(C)CCC(O)C(C)(C)C5CCC4(C)C3(C)CCC2(C)C(O)C1 (stereo not drawn)	-1.33%	-3.58%	-4.92%	-2.26%	–	–	–	–	–	–	–	inactive	inactive	inactive	inactive	inactive	inactive	inactive	–	–
C=C[C@@]12COC(=O)C(=C)C1[C@@H](O)[C@H](C(=C)C(=O)OC)[C@@H](OC(=O)C(=C)CO)C2 (stereo partly drawn)	–	-6.28%	–	-25.8%	–	–	–	–	–	–	–	inactive	inactive	inactive	inactive	inactive	inactive	inactive	10 µM (active)	inactive
CC(C)(C)OC(=O)N1CCC(OCc2nc(-c3ccncc3)no2)CC1	0.811%	4.75%	-6.38%	-1.32%	–	–	–	–	–	–	–	inactive	inactive	inactive	inactive	inactive	inactive	inactive	–	–
CC(O)CCC1C(CO[C@@H]2O[C@H](CO)[C@@H](O)[C@H](O)[C@H]2O)CC(O)CC1(C)C (stereo partly drawn)	1.92%	-5.9%	8.38%	-8.75%	–	–	–	–	–	–	–	inactive	inactive	inactive	inactive	inactive	inactive	inactive	–	–
O=C(O)c1cccc(S(=O)(=O)N2CCc3ccccc3C2)c1	-4.38%	-24.7%	0.457%	-16.4%	–	–	–	–	–	–	–	inactive	inactive	inactive	inactive	inactive	inactive	inactive	–	–
CC1(C)CC[C@]2(CO[C@@H]3O[C@H](CO)[C@@H](O)[C@H](O)[C@H]3O)[C@@H](O)C[C@]3(C)C(=CCC4[C@@]5(C)CC[C@H](O[C@@H]6O[C@H](CO[C@@H]7O[C@H](CO[C@@H]8OC[C@@H](O)[C@H](O)[C@H]8O)[C@@H](O)[C@H](O)[C@H]7O)[C@@H](O)[C@H](O)[C@H]6O)C(C)(C)C5CC[C@]43C)[C@@H]2C1 (stereo partly drawn)	-6.51%	-32.8%	-2.27%	-21.6%	4.63% [at 11.6 µM]	5.01% [at 11.6 µM]	-3.94% [at 11.6 µM]	4.96% [at 11.6 µM]	-7.27% [at 11.6 µM]	1.89% [at 11.6 µM]	1.67% [at 11.6 µM]	–	–	–	–	–	–	–	–	–
CC(C)[C@H]1CC[C@@]2(O)COC(=O)[C@H]2[C@@H]1/C=C(\CO)C(=O)O	2.97%	-2.34%	0.265%	-2.01%	–	–	–	–	–	–	–	inactive	inactive	inactive	inactive	inactive	inactive	inactive	–	–
CCOc1ccc2nc(SCCN3CCOCC3)[nH]c2c1	-19.2%	4.78%	-9.7%	0.835%	–	–	–	–	–	–	–	inactive	inactive	inactive	inactive	inactive	inactive	inactive	–	–
CC1=C2C3OC(=O)C(C)C3(O)CCC2(C)CCC1O (stereo not drawn)	-8.27%	-12.8%	5.71%	-16.2%	–	–	–	–	–	–	–	inactive	inactive	inactive	inactive	inactive	inactive	inactive	–	–
C=C1C(=O)OC2C1C(O)CC1(C)C(O)CCC(C=O)C21 (stereo not drawn)	-0.284%	-11.8%	–	-0.523%	–	–	–	–	–	–	–	inactive	inactive	inactive	inactive	inactive	inactive	inactive	–	inactive
C[C@@H]1O[C@@H](O[C@H]2[C@H](O)[C@@H](O[C@@H]3O[C@H](CO)[C@@H](O)[C@H](O[C@@H]4O[C@H](CO)[C@@H](O)[C@H](O)[C@H]4O)[C@H]3O)[C@H](O[C@H]3CC[C@@]4(C)C(=CC[C@@H]5C4CC[C@@]4(C)C5C[C@@H]5OC6(CC[C@@](C)(CO[C@@H]7O[C@H](CO)[C@@H](O)[C@H](O)[C@H]7O)O6)[C@@H](C)[C@@H]54)C3)O[C@@H]2CO)[C@H](O)[C@H](O)[C@H]1O (stereo partly drawn)	3.47%	-19%	4.11%	3.35%	0.269% [at 6.55 µM]	-0.0617% [at 6.55 µM]	-1.1% [at 6.55 µM]	-0.893% [at 6.55 µM]	-3.62% [at 6.55 µM]	9.02% [at 6.55 µM]	-5.56% [at 6.55 µM]	–	–	–	–	–	–	–	–	–
